The whole screen tested about 360,000 compounds, of which about 11,000 (3.1%) were called active. Not shown: some 2% with an inconclusive outcome. This excerpt belongs to a sample that is enriched for actives. A number with no mark means an inactive call. No stated cut-off is given here; in the data, active means fluorescence intensity above about 16000; inconclusive means no clear call, values can overlap the other calls; inactive means below that.
Assay: compound fluorescence in toxin protease inhibitor counterscreen, primary screen, artefact control for toxin protease inhibitor project, biochemical, multiplex microsphere, HTS (AID 624483)
Conditions: compound autofluorescence counterscreen, microsphere flow cytometry; stronger effect = higher value

| Structure (SMILES) | fluorescence intensity |
| --- | --- |
| O=C(O)c1ccc(COCC(F)(F)F)cc1 | 16300 (active) |
| COc1ccc(NC(=O)C2Cc3c(-c4ccc5c(c4)OCO5)ccnc3O2)cn1 (stereo not drawn) | 2850 |
| CC1CC(C)CN(C(=O)CSc2nnc(CSc3ncccn3)n2C)C1 (stereo not drawn) | 4260 |
| CCc1nc2c(OCC(=O)C(C)(C)C)cccn2c1N(C)C(=O)c1ccccc1F | 3600 |
| O=c1[nH]c(=O)n(CCc2ccc(F)cc2)c(O)c1/C=N/N1CCCCC1 | 3680 |
| COc1cc(CNc2ncnc3c2ncn3[C@H]2CN(Cc3cccs3)C[C@@H](CO)O2)cc(OC)c1OC | 2940 |
| Clc1ccc(C[n+]2cc(-c3ccccc3)n3c2CCC3)cc1 | 3590 |
| CC1(Oc2ccc(Cl)cc2)CCN(Cc2csc3ccccc23)C1 (stereo not drawn) | 3910 |
| Cc1ccc(C(O)c2ncc(-c3ccccc3F)[nH]2)cc1F (stereo not drawn) | 3620 |
| COc1ccc(CN(Cc2ccco2)S(=O)(=O)c2ccc(S(=O)(=O)N3CCCC3)cc2)cc1 | 23600 (active) |
| N#Cc1ccc(-c2ccc(Cl)cc2)nc1Oc1ccc(F)cc1 | 9640 |
| COc1cc(NS(=O)(=O)c2ccccc2)ccc1-n1nc(C)cc1C | 17700 (active) |
| O=C(NCc1ccccc1Cl)C1CCN(S(=O)(=O)N2CCOCC2)CC1 | 5690 |
| CCOC(=O)c1cnc2nc(SCc3ccccc3Cl)[nH]n2c1=O | 4010 |
| CCC1CCCCN1S(=O)(=O)Cc1ccccc1Cl (stereo not drawn) | 5020 |
| O=C(Nc1ccc(S(=O)(=O)N2CCOCC2)cc1)c1ccc2ncsc2c1 | 4800 |
| CC(C)Oc1ccc(/C=N/NC(=O)c2nnn(-c3nonc3N)c2CN(C)C2CCCCC2)cc1 | 6000 |
| NC(=O)Nc1cccc(C(F)(F)F)c1 | 23300 (active) |
| Cn1c(=O)c2c(nc(CN3CCOCC3)n2Cc2ccccc2)n(C)c1=O | 9090 |
| Cc1ccc(S(=O)(=O)NCc2nc3ccccc3c(=O)n2N)cc1 | 23000 (active) |
| CCCN1C(=O)C(NC(C)=O)c2cc(OC)ccc21 (stereo not drawn) | 2550 |
| O=C(NCCCN1CCOCC1)C1CCCN(S(=O)(=O)N2CCCCC2)C1 (stereo not drawn) | 5550 |
| CCc1nc2c(OCCOc3ccc(F)cc3)cccn2c1N(C)C(=O)c1ccccc1F | 3010 |
| C=CCc1cccc2cc(C(=O)N3CCN(C(=O)OCC)CC3)c(=O)oc12 | 19200 (active) |
| COc1ccc(CN(C(=O)c2cccs2)c2nccs2)cc1OC | 3950 |
| COc1ccc(NC(=O)COC(=O)C2COc3ccccc3O2)cc1 (stereo not drawn) | 3930 |
| CCc1nc2c(OCCOc3ccccc3)cccn2c1N(C)C(=O)c1ccc(OC)cc1 | 3960 |
| O=C(C[n+]1ccc2c(c1)nnn2-c1ccccc1)c1ccc(Cl)cc1 | 5380 |
